Measurements taken from PubChem BioAssay AID1159580 (chemical genetic matrix, 2015).
Values joined by “and” are separate entries in the source; they are usually repeats but may differ in a detail not shown here. Equal entries are not always repeated. About 2,000 (36%) of roughly 5,500 compounds were called active. Inconclusive results (about 18%) are left out. Cut-off read from the data, not from the text of the source: active = normalized growth mostly below about 0.91 (no sharp cut-off); inconclusive = no clear call, values can overlap the other calls; inactive = mostly above about 0.92. The list shows a part of the results.

Test: chemical genetic growth profiling, strain panel (AID 1159580);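 note: tested at 20 µM; growth read once vehicle control cultures reached saturation at 30 °C; 1 = growth at the plate median or of vehicle wells; lower values mean less growth of the strain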
Conditions: growth OD

Measured: normalized growth

O=C(O)c1cc2cc(F)ccc2[nH]1
inactive: S. cerevisiae deletion strains, locus YJR075W, strain HOC1, active compounds read low 1.01 | S. cerevisiae deletion strains, locus YKL009W, strain mrt4, active compounds read low 1 | S. cerevisiae deletion strains, locus YKL068W, active compounds read low 1.01 | S. cerevisiae deletion strains, locus YKL085W, strain MDH1 (second series), active compounds read low 1.01 | S. cerevisiae deletion strains, locus YKL085W, strain MDH1, active compounds read low 1.01 | S. cerevisiae deletion strains, locus YKL160W, strain elf1, active compounds read low 0.974 | S. cerevisiae deletion strains, locus YKL190W, strain CNB1, active compounds read low 0.999 | S. cerevisiae deletion strains, locus YKR001C, strain vps1, active compounds read low 1.02 | S. cerevisiae deletion strains, locus YKR026C, strain gcn3, active compounds read low 0.949 | S. cerevisiae deletion strains, locus YKR091W, strain srl3, active compounds read low 0.968 | S. cerevisiae deletion strains, locus YLL001W, strain dnm1, active compounds read low 0.976 | S. cerevisiae deletion strains, locus YLL026W, active compounds read low 0.996 | S. cerevisiae deletion strains, locus YLL041C, strain sdh2, active compounds read low 0.97 | S. cerevisiae deletion strains, locus YLR027C, strain aat2, active compounds read low 0.99 | S. cerevisiae deletion strains, locus YLR039C, strain RIC1, active compounds read low 1.02 | S. cerevisiae deletion strains, locus YLR058C, strain SHM2, active compounds read low 1.01 | S. cerevisiae deletion strains, locus YLR102C, strain apc9, active compounds read low 1.02 | S. cerevisiae deletion strains, locus YLR113W, strain HOG1, active compounds read low 0.948 | S. cerevisiae deletion strains, locus YLR221C, strain rsa3, active compounds read low 0.986 | S. cerevisiae deletion strains, locus YLR258W, strain gsy2, active compounds read low 0.987 | S. cerevisiae deletion strains, locus YLR262C, strain YPT6 (second series), active compounds read low 1 | S. cerevisiae deletion strains, locus YLR262C, strain YPT6, active compounds read low 1.04 | S. cerevisiae deletion strains, locus YLR268W, strain sec22, active compounds read low 1.02 | S. cerevisiae deletion strains, locus YLR320W, strain mms22, active compounds read low 1.01 | S. cerevisiae deletion strains, locus YLR330W, strain CHS5, active compounds read low 1.01 | S. cerevisiae deletion strains, locus YLR342W, strain FKS1 (second series), active compounds read low 1.01 | S. cerevisiae deletion strains, locus YLR342W, strain FKS1, active compounds read low 0.98 | S. cerevisiae deletion strains, locus YLR357W, strain rsc2, active compounds read low 0.976 | S. cerevisiae deletion strains, locus YLR370C, strain arc18, active compounds read low 0.989 | S. cerevisiae deletion strains, locus YLR371W, strain rom2, active compounds read low 1.01 | S. cerevisiae deletion strains, locus YLR384C, strain iki3, active compounds read low 0.965 | S. cerevisiae deletion strains, locus YLR418C, strain cdc73, active compounds read low 1.05 | S. cerevisiae deletion strains, locus YML016C, strain PPZ1, active compounds read low 1.01 | S. cerevisiae deletion strains, locus YML032C, strain rad52, active compounds read low 1.02 | S. cerevisiae deletion strains, locus YML120C, strain ndi1, active compounds read low 0.995 | S. cerevisiae deletion strains, locus YML124C, strain tub3, active compounds read low 1.01 | S. cerevisiae deletion strains, locus YMR058W, strain fet3, active compounds read low 0.985 | S. cerevisiae deletion strains, locus YMR078C, strain ctf18, active compounds read low 1.02 | S. cerevisiae deletion strains, locus YMR125W, strain sto1, active compounds read low 0.948 | S. cerevisiae deletion strains, locus YMR129W, active compounds read low 0.982 | S. cerevisiae deletion strains, locus YMR205C, strain PFK2, active compounds read low 1.03 | S. cerevisiae deletion strains, locus YMR223W, strain ubp8, active compounds read low 1.02 | S. cerevisiae deletion strains, locus YMR231W, strain pep5, active compounds read low 0.992 | S. cerevisiae deletion strains, locus YMR263W, strain SAP30, active compounds read low 1.01 and 0.999 | S. cerevisiae deletion strains, locus YMR307W, strain GAS1, active compounds read low 1.05 | S. cerevisiae deletion strains, locus YNL067W, strain RPL9B, active compounds read low 1.02 | S. cerevisiae deletion strains, locus YNL071W, strain lat1, active compounds read low 0.984 | S. cerevisiae deletion strains, locus YNL128W, strain TEP1, active compounds read low 1 | S. cerevisiae deletion strains, locus YNL153C, strain GIM3, active compounds read low 1.01 | S. cerevisiae deletion strains, locus YNL175C, strain NOP13, active compounds read low 0.952 | S. cerevisiae deletion strains, locus YNL183C, strain NPR1, active compounds read low 0.908 | S. cerevisiae deletion strains, locus YNL197C, strain WHI3, active compounds read low 0.949 | S. cerevisiae deletion strains, locus YNL209W, strain ssb2, active compounds read low 0.983 | S. cerevisiae deletion strains, locus YNL224C, strain SQS1, active compounds read low 0.973 | S. cerevisiae deletion strains, locus YNL233W, strain BNI4, active compounds read low 1.01 | S. cerevisiae deletion strains, locus YNL248C, strain rpa49, active compounds read low 0.969 | S. cerevisiae deletion strains, locus YNL250W, strain rad50, active compounds read low 1.01 | S. cerevisiae deletion strains, locus YNL271C, strain bni1, active compounds read low 1.01 | S. cerevisiae deletion strains, locus YNL298W, strain CLA4, active compounds read low 1.03 | S. cerevisiae deletion strains, locus YNL307C, strain MCK1, active compounds read low 1.02 | S. cerevisiae deletion strains, locus YNL322C, strain KRE1 (second series), active compounds read low 0.99 | S. cerevisiae deletion strains, locus YNL322C, strain KRE1, active compounds read low 1.01 and 0.971 | S. cerevisiae deletion strains, locus YNR049C, strain mso1, active compounds read low 0.97 | S. cerevisiae deletion strains, locus YNR052C, strain pop2, active compounds read low 1.02 | S. cerevisiae deletion strains, locus YOL006C, strain TOP1, active compounds read low 1.05 | S. cerevisiae deletion strains, locus YOL012C, strain htz1 0.97 | S. cerevisiae deletion strains, locus YOL147C, strain pex11, active compounds read low 1.01 | S. cerevisiae deletion strains, locus YOR001W, strain rrp6, active compounds read low 0.961 | S. cerevisiae deletion strains, locus YOR061W, strain CKA2, active compounds read low 1.01 | S. cerevisiae deletion strains, locus YOR069W, strain VPS5, active compounds read low 0.998 | S. cerevisiae deletion strains, locus YOR070C, strain gyp1, active compounds read low 1 | S. cerevisiae deletion strains, locus YOR080W, strain dia2, active compounds read low 0.977 | S. cerevisiae deletion strains, locus YOR083W, strain WHI5 (second series), active compounds read low 0.964 | S. cerevisiae deletion strains, locus YOR083W, strain WHI5, active compounds read low 0.965 | S. cerevisiae deletion strains, locus YOR106W, strain vam3, active compounds read low 0.972 | S. cerevisiae deletion strains, locus YOR136W, strain idh2, active compounds read low 1.02 | S. cerevisiae deletion strains, locus YOR144C, strain elg1, active compounds read low 1.01 | S. cerevisiae deletion strains, locus YOR184W, strain ser1, active compounds read low 1.02 | S. cerevisiae deletion strains, locus YOR231W, strain MKK1, active compounds read low 0.986 | S. cerevisiae deletion strains, locus YOR265W, strain rbl2, active compounds read low 0.98 | S. cerevisiae deletion strains, locus YOR270C, strain vph1, active compounds read low 1.03 | S. cerevisiae deletion strains, locus YOR290C, strain snf2, active compounds read low 0.946 | S. cerevisiae deletion strains, locus YOR316C, strain cot1, active compounds read low 1.02 | S. cerevisiae deletion strains, locus YPL051W, strain arl3, active compounds read low 0.997 | S. cerevisiae deletion strains, locus YPL055C, strain LGE1, active compounds read low 1.01 and 1.02 | S. cerevisiae deletion strains, locus YPL078C, strain atp4, active compounds read low 0.956 | S. cerevisiae deletion strains, locus YPL106C, strain sse1, active compounds read low 0.938 | S. cerevisiae deletion strains, locus YPL240C, strain hsp82, active compounds read low 0.963 | S. cerevisiae deletion strains, locus YPL241C, strain CIN2, active compounds read low 0.992 and 0.993 | S. cerevisiae deletion strains, locus YPL256C, strain CLN2, active compounds read low 1.01 | S. cerevisiae deletion strains, locus YPR119W, strain clb2, active compounds read low 1.01 | S. cerevisiae deletion strains, locus YPR141C, strain kar3, active compounds read low 1.01 | S. cerevisiae deletion strains, locus YPR163C, strain tif3, active compounds read low 1.01 | S. cerevisiae deletion strains, locus YPR167C, strain met16, active compounds read low 1.02 | S. cerevisiae deletion strains, strain wtn01, active compounds read low 1.02 | S. cerevisiae strains, strain wild type, active compounds read low 0.979
